In all, about 10,000 compounds went through this assay and about 320 (3.2%) were called active. Rule as the data show it: active = CPE inhibition mostly above about 9.1% (no sharp cut-off); inactive = mostly below about 7.2%. For the sample, actives were picked, then their nearest neighbours and some compounds at random.
Assay: Dengue virus cytopathic effect inhibitors, cell-based, CPE readout, HTS (AID 540333)
Settings: Dengue virus CPE inhibition in host cells, at 20 µM; stronger effect = higher value

Structure (SMILES) | CPE inhibition
CN1c2ccc([N+](=O)[O-])cc2CC2(C(=O)NC(=O)N(c3ccccc3)C2=O)C1c1ccccc1 (stereo not given) | 15.4% (active)
CC(ON1CC1(C(F)(F)F)C(F)(F)F)(C(N)=O)C(N)=O (stereo not given) | 0.53% (inactive)
c1ccc(-c2[nH]c(-c3ccccc3)[n+](CC3CO3)c2-c2ccccc2)cc1 (stereo not given) | 16.7% (active)
COC(=O)C1=C(c2cc3ccccc3o2)C[C@@H]2CC[C@H]1N2C(=O)NCc1cccc2ccccc12 | 16.2% (active)
CC(C)N1C(=O)NC(=O)C2(Cc3cc([N+](=O)[O-])ccc3N(C)C2c2ccccc2)C1=O (stereo not given) | 1.19% (inactive)
Cc1ccc(-n2c(O)c(/C=N/N3CCOCC3)c(=O)[nH]c2=S)cc1 | 0.115% (inactive)
Cc1c(C(c2ccc(O)cc2)c2c(O)c3ccccc3oc2=O)c(=O)n(-c2ccccc2)n1C (stereo not given) | 0.205% (inactive)
Cc1ccc(CN2C(=O)CN=C(c3ccccc3)c3ccccc32)cc1 | 9.14% (active)
O=C1CN=C(c2ccccc2)c2cc(Br)ccc2N1Cc1cc(=O)n2ccccc2n1 | 0.155% (inactive)
O=C(N/N=C/c1c(O)n(CCC2=CCCCC2)c(=O)[nH]c1=O)c1ccccc1 | 0.065% (inactive)
CN1C(=O)C(=Cc2ccc(N3CCOCC3)o2)C(=O)N(C)C1=O | inactive
C/C(=N\Nc1ccccc1)c1c(O)n(Cc2ccccc2)c(=O)[nH]c1=O | inactive
O=C(Nc1ccccc1)c1c(O)[nH]c(=O)[nH]c1=O | inactive
CCCc1nc2ccc(Br)cc2c(=O)n1-c1ccc([N+](=O)[O-])c(C(F)(F)F)c1 | 0.98% (inactive)
COC(=O)C1=C(c2ccc3ccccc3c2)C[C@@H]2CC[C@H]1N2C(=O)NC1Cc2ccccc2C1 | 6.91% (inactive)
CN1c2ccc([N+](=O)[O-])cc2CC2(C(=O)NC(=O)NC2=O)C1c1ccccc1 (stereo not given) | inactive
CCC(=NCCC(c1ccccc1)c1ccccc1)c1c(O)[nH]c(=O)[nH]c1=O | 2.3% (inactive)
CN(C)S(=O)(=O)c1cc(NC(=O)COC(=O)Cc2ccccc2)ccc1Cl | inactive
O=C(NCCCN1CCOCC1)C(Cl)(Cl)Cl | inactive
COC(=O)C1=C(c2ccc(F)cc2F)C[C@@H]2CC[C@H]1N2C(=O)NC(C)C | inactive
O=C(/C=C/c1ccc2c(c1)OCO2)c1c(O)n(CCC2=CCCCC2)c(=O)[nH]c1=O | 4.09% (inactive)
COC(=O)C1=C(c2cc3ccccc3o2)C[C@@H]2CC[C@H]1N2C | 0.83% (inactive)
CCCNC(=O)N1[C@H]2CC[C@@H]1C(C(=O)OC)=C(c1cc3ccccc3o1)C2 | 4.1% (inactive)
COC(=O)C1=C(c2ccc(F)cc2F)C[C@@H]2CC[C@H]1N2C(=O)NCCOc1ccccc1Cl | 3.74% (inactive)
O=C(N/N=C/c1c(O)n(CCc2ccccc2)c(=O)[nH]c1=O)c1ccncc1 | 0.65% (inactive)
N#CC(C#N)=Cc1ccc(-c2ccccc2F)o1 | 12.6% (active)
CCOC(=O)CCCCCNC(=O)c1c(O)[nH]c(=O)[nH]c1=O | inactive
COc1ccc(/C=C/C(=O)c2c(O)n(CCC3=CCCCC3)c(=O)[nH]c2=O)cc1 | 9.38% (active)
COC(=O)C1=C(c2ccc(C(C)=O)cc2)C[C@@H]2CC[C@H]1N2C(=O)N1CCCCC1 | inactive
COC(=O)C1=C(c2ccc(S(C)(=O)=O)cc2)C[C@@H]2CC[C@H]1N2C(=O)NCc1ccc(C(F)(F)F)cc1 | 0.31% (inactive)

From PubChem BioAssay AID540333 (Southern Research Specialized Biocontainment Screening …, 2011)
